Data reported in PubChem BioAssay (NCI).
This is part of a sample that, as a whole, favours compounds with a hit. Of some 79,000 tested, about 15% had one in any assay. The source made the active and inactive calls. Rule as the data show it: active = growth inhibition above about 70%; inactive = the rest.

Experiments:
[1] = NCI Yeast Anticancer Drug Screen. Data for the wt1 strain (AID 149);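 also: 0% = growth of vehicle-treated wt1 cultures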; conditions: S. cerevisiae wt1 strain (SPY 50644) growth inhibition, hits give high values
How it was run: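 wt1 yeast, compound-treated; % growth inhibition vs vehicle control.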

[2] = NCI Yeast Anticancer Drug Screen. Data for the mgt1 strain (AID 153); conditions: S. cerevisiae mgt1 mutant growth inhibition, hits give high values
How it was run: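 Genetically defined yeast (mgt1) treated with compound; inhibition of growth expressed against vehicle-treated controls.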

[3] = NCI Yeast Anticancer Drug Screen. Data for the rad50 strain (AID 155);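 also: 0% = growth of vehicle-only cultures of the same strain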; conditions: S. cerevisiae rad50 strain growth inhibition, hits give high values
How it was run: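 Genetically altered yeast (DNA repair pathway); compound treatment; growth inhibition vs vehicle ctrl.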

[4] = NCI Yeast Anticancer Drug Screen. Data for the mec2-1 strain (AID 157); conditions: S. cerevisiae mec2-1 strain, hits give high values
How it was run: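 Readout is yeast growth inhibition, normalised to vehicle-treated controls, in the mec2-1 strain exposed to compound.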

[5] = NCI Yeast Anticancer Drug Screen. Data for the rad14 strain (AID 159);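 also: 0% = growth of vehicle-treated control cultures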; conditions: S. cerevisiae rad14 strain growth inhibition, hits give high values
How it was run: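 Test compounds were applied to a repair-deficient yeast strain. Its growth was then compared with that of cultures given vehicle alone, and inhibition was expressed relative to those controls.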

[6] = NCI Yeast Anticancer Drug Screen. Data for the sgs1 mgt1 strain (AID 161);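 also: 0% = growth of cultures given vehicle only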; conditions: S. cerevisiae sgs1 mgt1 strain, hits give high values
How it was run: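 This yeast growth screen uses a strain with defined DNA-repair lesions; compound-treated growth is compared with vehicle-treated growth.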

[7] = NCI Yeast Anticancer Drug Screen. Data for the CLN2oe strain (AID 163);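 also: 0% = growth of vehicle-only control cultures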; conditions: S. cerevisiae CLN2oe strain, hits give high values
How it was run: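 Values reflect how much compound exposure reduced yeast growth, referenced to vehicle-exposed cells. Assay organism is a strain with a defined genetic change affecting cell-cycle control.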

[8] = NCI Yeast Anticancer Drug Screen. Data for the cln2 rad14 strain (AID 165);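 also: 0% = growth equal to vehicle treated cultures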; conditions: S. cerevisiae cln2 rad14 strain, hits give high values
How it was run: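 Relative to vehicle controls, growth inhibition of compound-treated cln2 rad14 yeast was recorded.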

[9] = NCI Yeast Anticancer Drug Screen. Data for the bub3 strain (AID 167); conditions: S. cerevisiae bub3 mutant strain, hits give high values
How it was run: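 Yeast carrying a defined mutation is treated with each compound, and growth is compared with that of vehicle-exposed cells to give inhibition.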

[10] = NCI Yeast Anticancer Drug Screen. Data for the wt2 strain (AID 169);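 also: 0% = growth of vehicle-treated yeast cultures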; conditions: S. cerevisiae wt2 strain growth inhibition, hits give high values
How it was run: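 Values express reduction in yeast growth under compound treatment, referenced to vehicle-treated cells.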

[11] = NCI Yeast Anticancer Drug Screen. Data for the mlh1 strain (AID 171);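 also: 0% = growth of vehicle-treated control cultures of the same strain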; conditions: S. cerevisiae mlh1 strain growth inhibition, hits give high values
How it was run: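 Steps: expose the defined-mutant yeast strain to compound; expose a parallel culture to vehicle; measure growth; express compound effect as inhibition relative to the vehicle culture.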

[12] = NCI Yeast Anticancer Drug Screen. Data for the sgs1 strain (AID 173);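 also: 0% = growth of vehicle-only control cultures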; conditions: S. cerevisiae sgs1 mutant, hits give high values
How it was run: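 Treat defined-mutant yeast with compound; measure growth; calculate inhibition relative to vehicle-treated cells.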

[13] = NCI Yeast Anticancer Drug Screen. Data for the mlh1 rad18 strain (AID 175); conditions: S. cerevisiae mlh1 rad18 strain growth inhibition, hits give high values
How it was run: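 Test agents were incubated with a yeast strain of defined genotype (DNA damage repair defect). Inhibition of growth was derived by comparison with vehicle-exposed cultures.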

[14] = NCI Yeast Anticancer Drug Screen. Data for the rad18 strain (AID 177); conditions: S. cerevisiae rad18 mutant growth inhibition, hits give high values
How it was run: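 A genetically defined yeast mutant impaired in DNA damage repair was treated with test compounds, then its growth was measured against cultures receiving vehicle alone.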

[15] = at 5.0 µM (retest, dose inferred, filed as 0.5)
[16] = at 50.0 µM (retest, dose inferred, filed as 5.0)

Measured: growth inhibition

O=C(O)/C=C\C(=O)Nc1ccc2c(c1)Cc1cc(Cl)ccc1-2
active: [8]; at 50.0 µM 80.3% | [14]; at 100.0 µM 80%
inactive: [1]; at 1.2 µM -3% | [1]; at 3.7 µM -3% | [1]; at 11.0 µM -6% | [1]; at 33.0 µM -5% | [1]; at 100.0 µM 0% | [2]; at 1.2 µM -3% | [2]; at 3.7 µM -5% | [2]; at 11.0 µM -1% | [2]; at 33.0 µM -4% | [2]; at 100.0 µM 22% | [3]; at 1.2 µM -3% | [3]; at 3.7 µM -4% | [3]; [15] 12% | [3]; at 11.0 µM -2% | [3]; at 33.0 µM 1% | [3]; [16] 7% | [3]; at 50.0 µM -6.3% | [3]; at 100.0 µM 19% | [4]; at 1.2 µM -4% | [4]; at 3.7 µM -1% | [4]; [15] -1% | [4]; at 11.0 µM -2% | [4]; at 33.0 µM 1% | [4]; [16] -4% | [4]; at 50.0 µM 1.65% | [4]; at 100.0 µM 10% | [5]; at 1.2 µM -3% | [5]; at 3.7 µM -4% | [5]; at 11.0 µM -3% | [5]; at 33.0 µM 4% | [5]; at 100.0 µM 29% | [6]; [15] -1% | [6]; [16] 33% | [6]; at 50.0 µM 34.1% | [7]; at 1.2 µM -4% | [7]; at 3.7 µM -7% | [7]; at 11.0 µM -11% | [7]; at 33.0 µM -13% | [7]; at 100.0 µM -3% | [8]; [15] -5% | [8]; [16] 15% | [9]; at 1.2 µM -4% | [9]; at 3.7 µM -5% | [9]; [15] -4% | [9]; at 11.0 µM -7% | [9]; at 33.0 µM -7% | [9]; [16] -7% | [9]; at 50.0 µM 11.9% | [9]; at 100.0 µM -1% | [10]; at 1.2 µM -3% | [10]; at 3.7 µM -3% | [10]; at 11.0 µM -5% | [10]; at 33.0 µM -3% | [10]; at 100.0 µM 11% | [11]; at 1.2 µM -2% | [11]; at 3.7 µM -1% | [11]; at 11.0 µM 1% | [11]; at 33.0 µM 4% | [11]; at 100.0 µM 27% | [12]; at 1.2 µM -2% | [12]; at 3.7 µM 0% | [12]; at 11.0 µM 4% | [12]; at 33.0 µM 10% | [12]; at 100.0 µM 50% | [13]; [15] 2% | [13]; [16] 59% | [13]; at 50.0 µM 54.1% | [14]; at 1.2 µM 0% | [14]; at 3.7 µM 5% | [14]; at 11.0 µM 18% | [14]; at 33.0 µM 34%
